# Test results as given in article PMC5700166.
# Molecular target: GST-Hu-p50 (Homo sapiens, UniProt P19838 7-356)
# Test: protein-binding microarray (PBM); PBM: ~300 nM protein, 6 mM HEPES pH 7.8, 80 mM KCl, 0.5 mM EDTA, 0.5 mM EGTA, 6% glycerol, 35 ng/ul poly-dIdC, 1% milk, 1 h, room temperature; Ap Aiptasia and Nv Nematostella (sea anemones) / Co Capsaspora / Aq Amphimedon (sponge) / Dm Drosophila / Hu human; RHD is the Rel homology domain; high values mean tight binding
# Details: dsDNA, one strand shown
# Chain of GST-Hu-p50 (P19838 7-356): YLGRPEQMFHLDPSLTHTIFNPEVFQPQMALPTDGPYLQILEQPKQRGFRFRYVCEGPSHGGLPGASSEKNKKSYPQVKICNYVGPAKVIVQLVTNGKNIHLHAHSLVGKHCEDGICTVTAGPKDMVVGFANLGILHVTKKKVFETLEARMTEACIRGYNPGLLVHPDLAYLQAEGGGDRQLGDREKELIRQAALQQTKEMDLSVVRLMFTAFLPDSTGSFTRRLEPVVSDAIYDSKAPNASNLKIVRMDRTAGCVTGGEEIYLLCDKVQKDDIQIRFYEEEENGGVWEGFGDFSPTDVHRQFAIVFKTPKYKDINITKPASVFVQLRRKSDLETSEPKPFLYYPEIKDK
row,Sequence,binding signal
1,CCGATTAACATCAGGGGAAGATATGATGTTAATCGGGTCTTGATTCGCTTGACGCTGCTG,5.33 z-score
2,CCGATTAACATCAGAAAATCCCCTGATGTTAATCGGGTCTTGATTCGCTTGACGCTGCTG,8.46 z-score
3,CCGATTAACATCAGGATGCCCCCTGATGTTAATCGGGTCTTGATTCGCTTGACGCTGCTG,4.35 z-score
4,CCGATTAACATCAAATTTTCCCGTGATGTTAATCGGGTCTTGATTCGCTTGACGCTGCTG,4.58 z-score
5,CCGATTAACATCAGGGGAGTTACTGATGTTAATCGGGTCTTGATTCGCTTGACGCTGCTG,4.45 z-score
6,CCGATTAACATCACGGGGGATTCTGATGTTAATCGGGTCTTGATTCGCTTGACGCTGCTG,7.01 z-score
7,CCGATTAACATCAATTATTCCCCTGATGTTAATCGGGTCTTGATTCGCTTGACGCTGCTG,6.11 z-score
8,CCGATTAACATCAGGGACTGCCCTGATGTTAATCGGGTCTTGATTCGCTTGACGCTGCTG,4.14 z-score
9,CCGATTAACATCAGATTCCCCCATGATGTTAATCGGGTCTTGATTCGCTTGACGCTGCTG,6.7 z-score
10,CCGATTAACATCAAGAACTTCCCTGATGTTAATCGGGTCTTGATTCGCTTGACGCTGCTG,2.19 z-score
11,CCGATTAACATCAAATATCCCCATGATGTTAATCGGGTCTTGATTCGCTTGACGCTGCTG,5.18 z-score
12,CCGATTAACATCAGGGAATTTACTGATGTTAATCGGGTCTTGATTCGCTTGACGCTGCTG,5.14 z-score
13,CCGATTAACATCAGCGATTCCCCTGATGTTAATCGGGTCTTGATTCGCTTGACGCTGCTG,5.54 z-score
14,CCGATTAACATCAGAATATCCCCTGATGTTAATCGGGTCTTGATTCGCTTGACGCTGCTG,5.75 z-score
15,CCGATTAACATCAGGGACTTTCATGATGTTAATCGGGTCTTGATTCGCTTGACGCTGCTG,5.49 z-score
16,CCGATTAACATCAGGGGGTTTGATGATGTTAATCGGGTCTTGATTCGCTTGACGCTGCTG,6.03 z-score
17,CCGATTAACATCAAATTCCCCCCTGATGTTAATCGGGTCTTGATTCGCTTGACGCTGCTG,6.85 z-score
18,CCGATTAACATCACTAAATCCCCTGATGTTAATCGGGTCTTGATTCGCTTGACGCTGCTG,6.6 z-score
19,CCGATTAACATCAGGAACTTCCCTGATGTTAATCGGGTCTTGATTCGCTTGACGCTGCTG,3.6 z-score

row,Sequence,binding signal
1,CCGATTAACATCAAATTTCCCTATGATGTTAATCGGGTCTTGATTCGCTTGACGCTGCTG,5.04 z-score
2,CCGATTAACATCAGGGAAAACCCTGATGTTAATCGGGTCTTGATTCGCTTGACGCTGCTG,5.66 z-score
3,CCGATTAACATCAGGGGGAACGATGATGTTAATCGGGTCTTGATTCGCTTGACGCTGCTG,4.41 z-score
4,CCGATTAACATCAGGGAATTTGATGATGTTAATCGGGTCTTGATTCGCTTGACGCTGCTG,3.22 z-score
5,CCGATTAACATCAGGATCCCCCCTGATGTTAATCGGGTCTTGATTCGCTTGACGCTGCTG,6.19 z-score
6,CCGATTAACATCAAATAAACCCCTGATGTTAATCGGGTCTTGATTCGCTTGACGCTGCTG,4.96 z-score
7,CCGATTAACATCAAATTCCCGCCTGATGTTAATCGGGTCTTGATTCGCTTGACGCTGCTG,3.12 z-score
8,CCGATTAACATCACGAAACCCCCTGATGTTAATCGGGTCTTGATTCGCTTGACGCTGCTG,7.11 z-score
9,CCGATTAACATCAGGGAAAATTATGATGTTAATCGGGTCTTGATTCGCTTGACGCTGCTG,5.34 z-score
10,CCGATTAACATCACTGGATTCCCTGATGTTAATCGGGTCTTGATTCGCTTGACGCTGCTG,1.36 z-score
11,CCGATTAACATCAGGGAAACTAATGATGTTAATCGGGTCTTGATTCGCTTGACGCTGCTG,2.79 z-score
12,CCGATTAACATCAAGCAATCCCCTGATGTTAATCGGGTCTTGATTCGCTTGACGCTGCTG,5.37 z-score
13,CCGATTAACATCAGGGGATTGTATGATGTTAATCGGGTCTTGATTCGCTTGACGCTGCTG,6.01 z-score
14,CCGATTAACATCACTATATCCCCTGATGTTAATCGGGTCTTGATTCGCTTGACGCTGCTG,3.18 z-score
15,CCGATTAACATCAAGTTCCCCCATGATGTTAATCGGGTCTTGATTCGCTTGACGCTGCTG,6.24 z-score
16,CCGATTAACATCAAGGGTGGGAATGATGTTAATCGGGTCTTGATTCGCTTGACGCTGCTG,1.83 z-score
17,CCGATTAACATCAGAGCTCCCCCTGATGTTAATCGGGTCTTGATTCGCTTGACGCTGCTG,4.94 z-score
18,CCGATTAACATCACACATCCCCCTGATGTTAATCGGGTCTTGATTCGCTTGACGCTGCTG,4.48 z-score
